Several values for one entry are separate records, joined by “and”; a condition that tells them apart may be missing. Equal values may be shown once. Records with an inconclusive call do not appear. Where a call stands in place of a potency, no number is given. Activity calls are given as the source filed them. Unless noted, the call rests on the fitted dose curve; in most records, active means well fitted curve in the direction sought with a large enough effect; inconclusive means small, poorly fitted or top-dose-only effect, or another doubt; inactive means no such curve, though single readings can be large; an effect the other way counts as inactive or inconclusive.
Tests used:
[1] = biological target: Alpha-galactosidase A (Homo sapiens) (UniProt P06280); assay: Counterscreen for Glucocerebrosidase Inhibitors: qHTS Assay for Human alpha-Galactosidase at pH 4.5 (AID 992)
Sequence of Alpha-galactosidase A (Homo sapiens) (P06280 whole entry, looked up): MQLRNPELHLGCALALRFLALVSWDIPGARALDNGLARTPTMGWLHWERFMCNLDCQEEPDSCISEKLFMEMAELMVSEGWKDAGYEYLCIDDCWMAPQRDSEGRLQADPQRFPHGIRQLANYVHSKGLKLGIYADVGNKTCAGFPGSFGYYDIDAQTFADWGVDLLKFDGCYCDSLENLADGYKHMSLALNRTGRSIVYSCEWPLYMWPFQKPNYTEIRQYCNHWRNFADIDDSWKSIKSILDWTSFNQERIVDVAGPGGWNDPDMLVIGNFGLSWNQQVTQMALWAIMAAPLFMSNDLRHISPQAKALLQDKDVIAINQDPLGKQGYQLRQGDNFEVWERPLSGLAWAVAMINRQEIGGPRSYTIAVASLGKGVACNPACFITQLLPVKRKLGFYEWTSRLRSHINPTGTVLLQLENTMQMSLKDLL
Method in brief: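 Concentration-response curves (0.7 nM to 77 uM final) were modeled with the Hill equation to give AC50. Reactions: 2 nM enzyme, 80 uM fluorogenic alpha-galactoside, pH 4.5 citric acid buffer, 20 min, room temperature.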

[2] = biological target: alpha-glucosidase (Oryza sativa, rice) (UniProt Q653V4); assay: Counterscreen for Glucocerebrosidase Inhibitors: qHTS Assay for Rice alpha-Glucosidase at pH 5.0 (AID 997)
Method in brief: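 Rice alpha-glucosidase (4 nM final) with 400 uM 4-methylumbelliferyl-alpha-D-glucopyranoside in citrate buffer pH 5.0, 20 min at room temperature, stopped at pH 10; fluorescence 365/440 nm, compounds 0.7 nM–77 uM, AC50 from Hill fits.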

[3] = Validation of Assay for Modulators of Lamin A Splicing (AID 1459; active means well fitted curve in the direction sought with a large enough effect in the signal ratio; the % refers to the signal ratio;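 further: cells exposed to compound for two days before reading; ratio rise marks activators and ratio drop marks inhibitors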)
Method in brief: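 HeLa S3 lamin A-EGFP/DsRed2 stable clone, 600 cells/well, Opti-MEM 2% FBS; compounds by pin tool; 48 hrs, 37 °C/5% CO2; Acumen 488 nm scan, objects 10-100 um; GFP/RFP intensity ratio.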

[4] = qHTS Assay for Lipid Storage Modulators (AID 1519; calls by dose curve); conditions: Drosophila S3 cells, BODIPY lipid droplet/cell ratio, laser cytometry, cells loaded with oleic acid
Method in brief: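 Cells seeded at 5,000 per well were treated with compounds over a concentration series and loaded with oleic acid (400 uM, as added). Lipid droplet fluorescence (488 nm excitation, 500-530 nm channel) was read by laser-scanning cytometry and normalized to 20 uM Triacsin C.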

[5] = Cell Viability - LYMP2-002 (AID 977);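 further: compound exposure lasted 24 h at 37 °C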
Method in brief: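 Human lymphoblastoid LYMP2-002 cells, 2500 per well, exposed to compounds for 24 h at 37 C in complete medium; viability read as intracellular ATP by CellTiter-Glo luminescence, AC50 from Hill fits.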

[6] = Cell Viability - LYMP2-006 (AID 978); further: nearly all actives have a fitted effect of over 60% in size
Method in brief: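 Cells are seeded at 2500 per well and rested 5 hr at 37 C. Compounds are added across a concentration series for 24 hr at 37 C, after which ATP is quantified by luciferase luminescence.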

[7] = Cell Viability - LYMP2-007 (AID 979);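 further: cells exposed to compound for 24 h before reading; nearly all actives have a fitted effect of over 60% in size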
Method in brief: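 Human lymphoblastoid LYMP2-007 cells (2500/well) preincubated 5 h at 37 C, then treated 24 h at 37 C in complete medium. Viability by CellTiter-Glo ATP luminescence after 30 min at room temperature; AC50 from Hill fits.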

[8] = Cell Viability - LYMP2-008 (AID 980); further: nearly all actives have a fitted effect of over 60% in size
Method in brief: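 LYMP2-008 lymphoblastoid cells (2500/well) plated 5 h, then treated 24 h at 37 C in complete medium. Viability read as intracellular ATP by CellTiter-Glo luminescence after 30 min at room temperature; AC50 from Hill fits.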

[9] = Cell Viability - LYMP2-010 (AID 981); further: nearly all actives have a fitted effect of over 55% in size
Method in brief: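 Human lymphoblastoid LYMP2-010 cells (2500/well) treated 24 h at 37 C in complete medium; viability read as intracellular ATP by CellTiter-Glo luminescence. AC50 from Hill fits of concentration-response data; tetraoctylammonium bromide positive control.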

[10] = Cell Viability - LYMP2-012 (AID 982);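 further: cellular ATP by luciferase luminescence where a drop means cytotoxicity; cells exposed to compound for one day before reading; nearly all actives have a fitted effect of over 55% in size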
[11] = Cell Viability - LYMP2-014 (AID 983); further: nearly all actives have a fitted effect of over 50% in size
Method in brief: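 LYMP2-014 human lymphoblastoid cells, 2500/well, treated 24 h at 37 C in complete medium; viability by CellTiter-Glo ATP luminescence after 30 min at room temperature. AC50 from Hill fits of qHTS concentration-response; tetraoctylammonium bromide positive control.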

[12] = Cell Viability - LYMP2-016 (AID 984); further: nearly all actives have a fitted effect of over 55% in size
Method in brief: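 Cells were seeded at 2500 per well and rested 5 hr before a 24 hr compound exposure at 37 C. Viability was then gauged as cellular ATP by luciferase luminescence, with AC50 values fitted to the Hill equation.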

[13] = Cell Viability - LYMP2-018 (AID 985); further: nearly all actives have a fitted effect of over 50% in size
Method in brief: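 Human lymphoblastoid LYMP2-018 cells, 2500/well, settled 5 hr at 37 C then exposed to compound 24 hr at 37 C; intracellular ATP measured by CellTiter-Glo luminescence. AC50 from Hill-equation concentration-response fits.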

[14] = Cell Viability - LYMP2-020 (AID 986); further: nearly all actives have a fitted effect of over 55% in size
Method in brief: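 Human lymphoblastoid LYMP2-020 cells (2500/well) preincubated 5 h at 37 C, then treated 24 h at 37 C. Viability measured as intracellular ATP by CellTiter-Glo luminescence after 30 min at room temperature; AC50 from Hill fits.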

[15] = Cell Viability - LYMP2-022 (AID 987); further: nearly all actives have a fitted effect of over 55% in size
Method in brief: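 LYMP2-022 lymphoblastoid cells (2500/well, complete medium) were treated with compounds for 24 hours at 37 C; intracellular ATP was then read by CellTiter-Glo luminescence after 30 min at room temperature. AC50 values were derived from Hill-equation fits.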

[16] = Cell Viability - LYMP2-024 (AID 988); further: nearly all actives have a fitted effect of over 60% in size
Method in brief: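 Human lymphoblastoid LYMP2-024 cells (2500/well) rested 5 hr, then treated with compound for 24 hr at 37 C in complete medium. Viability was measured as intracellular ATP by CellTiter-Glo luminescence. AC50 values came from Hill-equation fits.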

[17] = Cell Viability - LYMP2-026 (AID 989); further: nearly all actives have a fitted effect of over 50% in size
Method in brief: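 Human lymphoblastoid LYMP2-026 cells, 2500/well, exposed to compound 24 h at 37 C in complete medium. Viability as intracellular ATP by CellTiter-Glo luminescence; AC50 from Hill fits of qHTS concentration-response.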

[18] = Cell Viability - LYMP1-002 - Assay at 24 hr (AID 993)
Method in brief: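 Human lymphoblastoid LYMP1-002 cells (2500/well) treated 24 h at 37 °C; viability as intracellular ATP by CellTiter-Glo luminescence. Tetraoctylammonium bromide as positive control; AC50 from Hill-equation fits of qHTS concentration-response.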

[19] = Cell Viability - LYMP1-002 - Assay at 40 hr (AID 994); further: nearly all actives have a fitted effect of over 60% in size
Method in brief: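 LYMP1-002 human lymphoblastoid cells (2500/well, complete medium) were treated with compounds for 40 hr at 37 C. Intracellular ATP was measured by CellTiter-Glo luminescence, and AC50 values came from Hill-equation fits of concentration-response data; tetraoctylammonium bromide was the positive control.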

[20] = biological target: Alpha-galactosidase (Coffea arabica) (UniProt Q42656); assay: Counterscreen for Glucocerebrosidase Inhibitors: qHTS Assay for Coffee Bean alpha-Galactosidase at pH 5.9 (AID 998)
Sequence of Alpha-galactosidase (Coffea arabica) (Q42656 whole entry, looked up): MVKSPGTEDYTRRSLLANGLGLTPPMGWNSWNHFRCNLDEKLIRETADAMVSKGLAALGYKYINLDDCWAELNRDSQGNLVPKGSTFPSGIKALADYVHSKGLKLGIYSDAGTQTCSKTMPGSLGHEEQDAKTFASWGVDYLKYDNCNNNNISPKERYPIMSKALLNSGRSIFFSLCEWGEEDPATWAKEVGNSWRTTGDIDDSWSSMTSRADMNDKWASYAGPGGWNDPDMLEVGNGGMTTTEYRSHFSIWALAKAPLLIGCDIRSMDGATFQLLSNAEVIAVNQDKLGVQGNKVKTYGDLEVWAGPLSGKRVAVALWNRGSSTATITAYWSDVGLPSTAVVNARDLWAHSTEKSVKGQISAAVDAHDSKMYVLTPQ
Method in brief: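 Green coffee bean enzyme (2 nM) with 4-methylumbelliferyl alpha-D-galactopyranoside (80 uM) in 50 mM citric acid, 0.005% Tween-20, pH 5.9, 20 min at room temperature; compounds 0.7 nM–77 uM. Stopped at pH 10, fluorescence Ex365/Em440; Hill-fit AC50.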

[21] = measured here: cell count channel max response
[22] = measured here: lipid channel max response

O=C(CCCN1CCC2(CC1)C(=O)NCN2c1ccccc1)c1ccc(F)cc1
outcome [1]: inactive
outcome [2]: inactive
outcome [3]: inactive
activity change, negative = inhibition ([4]; at 25.7 µM (top of the series)): -0.907% (inactive)
activity change, negative = inhibition ([4]; at 57.5 µM (top of the series)): 7.99% (inactive)
max response [4, 21]: -5.72% and 5.19%
max response [4, 22]: -10.3% and 17.9%

COc1cc(OC)c(OC)cc1C=O
outcome [5]: inactive
outcome [6]: inactive
outcome [7]: inactive
outcome [8]: inactive
Potency [9]: inactive
outcome [10]: inactive
outcome [11]: inactive
outcome [12]: inactive
Potency [13]: inactive
outcome [14]: inactive
Potency [15]: inactive
outcome [16]: inactive
outcome [17]: inactive
Potency [18]: inactive
Potency [19]: inactive
activity change, negative = inhibition ([4]; at 57.5 µM (top of the series)): 10.2% (inactive)
max response [4, 21]: 14.2%
max response [4, 22]: 28.2%

Cc1ccc(C(=O)c2ccc(CC(=O)O)n2C)cc1
activity change, negative = inhibition ([4]; at 25.7 µM (top of the series)): -1.39% (inactive)
max response [4, 21]: -5.63%
max response [4, 22]: -8.93%

C[C@]12CCC(=O)C=C1CC[C@@H]1[C@@H]2CC[C@]2(C)C(=O)CC[C@@H]12
outcome [5]: inactive
outcome [6]: inactive
outcome [7]: inactive
outcome [8]: inactive
Potency [9]: inactive
outcome [10]: inactive
outcome [11]: inactive
outcome [12]: inactive
Potency [13]: inactive
outcome [14]: inactive
Potency [15]: inactive
outcome [16]: inactive
outcome [17]: inactive
outcome [1]: inactive
Potency [18]: inactive
Potency [19]: inactive
outcome [2]: inactive
outcome [3]: inactive
activity change, negative = inhibition ([4]; at 57.5 µM (top of the series)): 0.917% (inactive)
max response [4, 21]: 67.2%
max response [4, 22]: 68.1%

Cn1c(=O)c2[nH]cnc2n(C)c1=O
outcome [20]: inactive
activity change, negative = inhibition ([4]; at 25.7 µM (top of the series)): -0.949% (inactive) and -1.67% (inactive)
activity change, negative = inhibition ([4]; at 57.5 µM (top of the series)): 8.67% (inactive)
max response [4, 21]: -7.33% and -5.65% and 13.2%
max response [4, 22]: -6.71% and -6.91% and 31.3%

CC(C)(C)NCC(O)c1ccccc1Cl (stereo not drawn)
activity change, negative = inhibition ([4]; at 57.5 µM (top of the series)): 6.93% (inactive) and 0.29% (inactive)
max response [4, 21]: -1.25% and 42.1%
max response [4, 22]: 8.8% and 40.7%

Clc1cccc(SC2CCNCC2)n1
activity change, negative = inhibition ([4]; at 57.5 µM (top of the series)): -5.67% (inactive)
max response [4, 21]: -24.9%
max response [4, 22]: -29.2%

O=c1[nH]oc2c1CCNC2
outcome [1]: inactive
outcome [2]: inactive
activity change, negative = inhibition ([4]; at 25.7 µM (top of the series)): -3.52% (inactive)
activity change, negative = inhibition ([4]; at 57.5 µM (top of the series)): -0.0762% (inactive) and 5.91% (inactive)
max response [4, 21]: -6.88% and 7.61% and 14.4%
max response [4, 22]: -10.1% and 10.3% and 21.9%

CC(C)c1cccc(C(C)C)c1O
outcome [5]: inactive
outcome [6]: inactive
outcome [7]: inactive
outcome [8]: inactive
Potency [9]: inactive
outcome [10]: inactive
outcome [11]: inactive
outcome [12]: inactive
Potency [13]: inactive
outcome [14]: inactive
Potency [15]: inactive
outcome [16]: inactive
outcome [17]: inactive
outcome [1]: inactive
Potency [18]: inactive
Potency [19]: inactive
outcome [2]: inactive
outcome [3]: inactive
activity change, negative = inhibition ([4]; at 25.7 µM (top of the series)): -0.519% (inactive)
max response [4, 21]: -4.81%
max response [4, 22]: -3.68%

O=c1oc2ccccc2c(O)c1Cc1c(O)c2ccccc2oc1=O
activity change, negative = inhibition ([4]; at 25.7 µM (top of the series)): 0.983% (inactive)
max response [4, 21]: -11.3%
max response [4, 22]: -10.4%

CCC1(c2ccc(N)cc2)CCC(=O)NC1=O (stereo not drawn)
outcome [3]: inactive

NC(=O)CS(=O)C(c1ccccc1)c1ccccc1 (stereo not drawn)
activity change, negative = inhibition ([4]; at 57.5 µM (top of the series)): 4.67% (inactive)
max response [4, 21]: 3.09%
max response [4, 22]: 10.7%

Cc1ccc(Cl)c(Nc2ccccc2C(=O)O)c1Cl
outcome [20]: inactive

C1COC(NC(C2CC2)C2CC2)=N1
outcome [20]: inactive

Cc1nc2ccccn2c(=O)c1CCN1CCC(C(=O)c2ccc(F)cc2)CC1
outcome [20]: inactive

CN1CCN(CCC=C2c3ccccc3Sc3ccc(S(=O)(=O)N(C)C)cc32)CC1
outcome [20]: inactive

— PubChem BioAssay (NCATS)
